Measurements from PubChem BioAssay (NCI).
The panel holds about 83,000 compounds, 20% with a hit somewhere; the sample as a whole holds those more often.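 Interpretation: 100, growth as untreated; towards 0, rising growth inhibition; 0, no net growth; 0 to -100, cell death. Compounds scoring below 10 were considered active.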 A number with no mark means an inactive call. Active and inactive are the calls of the source.

Columns and labels:
Experiment in all cases: NCI-60 one-dose screen, 48 h (100 = growth as untreated, 0 = no growth, -100 = all killed)
Settings in all cases: 10 µM unless noted
[1] = test system: NCI-H23 lung
[2] = test system: NCI-H226 lung
[3] = test system: NCI-H322M lung
[4] = test system: NCI-H460 lung
[5] = test system: HOP-92 NSCLC
[6] = test system: NCI-H522 lung
[7] = test system: A549/ATCC NSCLC
[8] = test system: 786-0 renal
[9] = test system: COLO 205 colon
[10] = test system: DU-145 prostate
[11] = test system: K-562 leukemia
[12] = test system: MALME-3M melanoma
[13] = test system: MDA-MB-231 breast
[14] = test system: RXF 393 renal
[15] = test system: SF-268 CNS
[16] = test system: SF-295 CNS
[17] = test system: SF-539 CNS
[18] = test system: UACC-257 melanoma
[19] = test system: M14 melanoma
[20] = test system: HOP-62 NSCLC

Structure (SMILES) | growth [1] | growth [2] | growth [3] | growth [4] | growth [5] | growth [6] [%] | growth [7] | growth [8] | growth [9] | growth [10] | growth [11] | growth [12] | growth [13] | growth [14] | growth [15] | growth [16] | growth [17] | growth [18] | growth [19] | growth [20]
C=CCn1cc(C=C2C(=O)N(C)C(=O)N(C)C2=O)c2ccccc21 | 84.4% | -47.6% (active) | 87.8% | 56% | 91.2% | 105 | 107% | 101% | 116% | 108% | 108% | 97.4% | 88.4% | 89.9% | 97.8% | 66.4% | 102% | 94.4% | 88.9% | 
COC(=O)[C@@]1(O)C[C@H]2O[C@]1(C)n1c3ccccc3c3c4c(c5c6ccccc6n2c5c31)C(=O)NC4 | -43% (active) | -63.1% (active) | -33.6% (active) | -72.8% (active) | -44.3% (active) |  | -39.7% (active) | -89.5% (active) | -66.6% (active) | -10.9% (active) | 0.0974% (active) | -81% (active) | -49.1% (active) | -93.9% (active) | -28.8% (active) | -93.4% (active) | -88% (active) | -47.2% (active) | -67.5% (active) | -59.3% (active)
CCC1(C(C)C)C(=O)NC(=S)NC1=O | 117% | 90.5% | 106% | 102% | 91.5% |  | 95.7% | 108% | 123% | 115% | 107% | 111% | 114% | 94.8% | 96.1% |  | 94.3% | 92.2% | 106% | 102%
O=C(Nc1ccc(O)cc1)C(Cl)(Cl)Cl | 101% | 101% | 102% | 105% | 105% |  | 98.4% | 95.2% | 102% | 108% | 98.2% | 96.8% | 98.4% | 107% | 101% | 99.8% | 93.1% | 90.2% | 91.2% | 104%
Cc1cccc(N2CCN(C(C)C#N)CC2)c1 (stereo not given) | 97.6% | 96.6% | 93.8% | 109% | 91.4% |  | 107% | 90.3% | 105% | 107% | 98.4% | 102% | 104% | 105% | 103% | 84.6% | 104% | 97.9% | 105% | 107%
CCOC(=O)N[C@H]1CCc2c(Br)c(OC)c(OC)c(OC)c2-c2ccc(SC)c(=O)cc21 | 31.2% | 10.3% | 35.3% | -7.92% (active) | -4.54% (active) |  | 20.9% | 9.3% (active) | 5.51% (active) | -19.5% (active) | 5.89% (active) | 35.1% | -7.24% (active) | 12.8% | 17.5% | 10.8% | -31.9% (active) | 67.5% | 0.572% (active) | 34.9%
CC[C@H](C)[C@H](NC(=O)N[C@@H](C)c1ccccc1)C(=O)N(C)[C@H](C[C@@H](OC(C)=O)c1nc(C(=O)N[C@@H](Cc2ccccc2)C[C@H](C)C(=O)OC)cs1)C(C)C | 27% | 30.7% | 51.2% | 3.57% (active) | 73.1% |  | 31.3% | 10.9% | -46.8% (active) | -4.64% (active) | 14% | 44.9% | -6.65% (active) | -8.76% (active) | 22.2% | 5.49% (active) | -27.6% (active) | 75.3% | -12.2% (active) | 22.7%
CCCc1cc(O)c2c3c(c(=O)oc2c1)CN(C)CC3 | 54.5% | 38.9% | 42.9% | 11.9% | 81.6% |  | 29.1% | 55% | 21% | 43% | 12% | -1.24% (active) | 60.4% | 10.9% | 37% |  | 31.7% | 68.5% | 16.4% | 28.6%
Brc1ccc2c(c1)c(-c1nc(-c3c[nH]c4ncccc34)cs1)cn2CCN1CCOCC1 | 71.8% | 60.2% | 72.1% | 63.2% | 52.2% |  | 61.7% | 67.5% | 64.3% | 86.5% | 24.3% | 88.5% | 53.3% | 74.6% | 65.4% | 74.4% | 61% | 99.7% | 63.8% | 60.4%
CN(CCCCN(C)CCOS(C)(=O)=O)CCOS(C)(=O)=O | 84% | 75% | 105% | 35.2% | 86.3% |  | 78.9% | 100% | 74.2% | 96.7% | 93.3% | 86.9% | 79.7% | 90.1% | 66.4% | 109% | 47.2% | 82.3% | 76.4% | 84.7%
CCCCCCCCCCCCCC[P+](CCCCCC)(CCCCCC)CCCCCC | -39.3% (active) | -1.45% (active) | -11.9% (active) | -59.4% (active) | -67.1% (active) |  | -35% (active) | -65.8% (active) | -65.4% (active) | -100% (active) | 39% | -83.9% (active) | -38.3% (active) | -97.7% (active) | -4.6% (active) | -68.4% (active) | 5.67% (active) | -34.6% (active) | -36.5% (active) | -2.18% (active)
COc1ccc(/C=C\c2cc(OC)c(OC)c(OC)c2)cc1NC(=O)/C=C/c1ccc(OC)c(OC)c1 | 0.102% (active) | 35.9% | 68.2% | 22% | 115% |  | 41.7% | 35.7% | -4.78% (active) | 15.9% |  | 51.7% | 58.6% | -15.1% (active) | 41.7% | 5.37% (active) | 2.69% (active) | 73.9% | 23.4% | 39.5%
CC(=O)[O][Hg][c]1c(N)c(C)cc(C)c1F | 48.6% | 90.2% | 85.1% | 43.8% | 12.1% |  | 84.7% | -31.7% (active) | -16.6% (active) | 36.3% | 5.95% (active) | -72.4% (active) | 7.24% (active) |  | -15.5% (active) | 73% | 28.3% | 31% | 5.84% (active) | 59.5%
CCOC(=O)C(Cc1ccc(N(CCCl)CCCl)cc1)NC(=O)C(CC(C)C)NC(C)=O (stereo not given) | 17.1% | 50% | 97.1% | 1.65% (active) | 24.6% |  | 49.4% | 9.46% (active) | -29.3% (active) | 14.3% | 12.6% | -33% (active) | 51.6% | -15.5% (active) | 5.5% (active) |  | 13.2% | 24.2% | -4.57% (active) | 41%
COc1cc(/C=N/C2=C(C#N)C(c3ccco3)c3c(c4cc(C)ccc4oc3=O)O2)cc(OC)c1OC (stereo not given) | 95.1% | 86.3% | 100% | 103% | 59.4% |  | 99.5% | 92.5% | 118% | 107% |  | 97.2% | 95.6% |  | 95.2% | 92.2% | 90.8% | 94.2% | 93.4% | 87.3%
COC(=O)[C@@H](C)C[C@H](Cc1ccccc1)NC(=O)c1csc([C@@H](C[C@H](C(C)C)N(C)C(=O)C2(NC(=O)[C@H]3CCCCN3C)CC2)OC(C)=O)n1 | 15.7% | 50.8% | 44.8% | 3.12% (active) | -3.99% (active) |  | 11.7% | 17.6% | -55% (active) | 7.25% (active) | 3.8% (active) | 73.3% | 13.4% | 77.5% | 17.5% | 4.29% (active) | -10.4% (active) | 56% | 0.0884% (active) | 9.05% (active)
CC1(C)N=C(N)N=C(N)N1c1cccc(CCCCc2ccc(Cl)c(S(=O)(=O)F)c2)c1 | 28.4% | 57.1% | 54.9% | 21.4% | 41.3% |  | 10.6% | 5.96% (active) | 72.7% | 47.5% | 16.4% | 56% | 69.8% |  | 35.9% | 39% | 19.9% | 33.6% | 39% | 33.6%
